Compound activity as filed in PubChem BioAssay.
DT40 TDP1 CPT: DT40-hTDP1 cell growth loss with CPT; chicken DT40 Tdp1-/-;hTDP1 cells + 20 nM CPT, ATP luminescence, 48 h; Potency, µM (doses to about 46.2 µM), most hits filed as inhibitors; hit rate 12% among 420,000; further: nearly all actives have a fitted effect of over 55% in size
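Chicken DT40 Tdp1-/- cells stably complemented with human TDP1 were seeded at 400 cells/well in medium containing 20 nM camptothecin, exposed to pin-transferred compounds, and grown at 37 °C for at least 48 hr. Viability was read as ATP luminescence.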
IL1B secr inh: inflammasome signaling inhibition, IL-1 beta readout. hit rate 4.7% among 360,000. THP-1 LPS/ATP IL-1B secretion, AlphaLISA, 16 h; active compounds read low. activity change, % at 57.5 µM; in the data active means activity change below about -50%; inconclusive means mostly about -30% to -49%
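Secreted IL-1B measured by AlphaLISA bead assay after 16 h compound exposure of THP-1 cells; compounds (final up to 57.5 uM) added 1 h before LPS (250 ng/mL) and ATP (1.25 mM) stimulation; lower signal means less secretion.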
RORg inh: blocks mouse ROR gamma transcriptional activity; P51450; Drosophila S2 Gal4-RORgamma UAS-luciferase reporter, 20 h; Potency, µM (series often up to 53.6 µM), most hits filed as inhibitors; hit rate 5.4% among 310,000; further: nearly all actives have a fitted effect of over 60% in size
Target sequence (P51450 whole entry, looked up, the tested form may be a part): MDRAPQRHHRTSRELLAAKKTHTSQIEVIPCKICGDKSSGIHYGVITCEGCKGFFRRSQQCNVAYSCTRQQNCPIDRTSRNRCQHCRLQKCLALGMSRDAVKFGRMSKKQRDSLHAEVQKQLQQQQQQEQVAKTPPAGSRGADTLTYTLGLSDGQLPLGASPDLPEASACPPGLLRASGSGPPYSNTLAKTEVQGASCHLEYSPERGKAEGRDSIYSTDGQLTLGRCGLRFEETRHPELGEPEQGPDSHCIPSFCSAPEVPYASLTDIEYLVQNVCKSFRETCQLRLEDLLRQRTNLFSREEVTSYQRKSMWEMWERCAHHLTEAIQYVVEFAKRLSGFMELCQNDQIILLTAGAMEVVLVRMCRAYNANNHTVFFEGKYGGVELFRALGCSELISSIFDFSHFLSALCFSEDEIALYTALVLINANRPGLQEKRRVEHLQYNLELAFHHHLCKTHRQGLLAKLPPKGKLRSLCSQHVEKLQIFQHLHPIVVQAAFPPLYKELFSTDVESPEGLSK
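Drosophila Schneider cells stably carrying a metallothionein-driven Gal4 DBD–ROR gamma fusion and a UAS-Photinus luciferase reporter were exposed to compound for 1 hr, then induced with copper sulfate (700 uM final) for 20 hr at ambient temperature before luminescence reading.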
VP16 counter: inhibits Gal4-VP16 luciferase reporter, ROR gamma counter-screen; Drosophila S2 Gal4-VP16 UAS-luciferase, luminescence, 20 h; Potency, µM (highest dose often 53.6 µM), actives largely listed as inhibitors; hit rate 3.5% among 310,000;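 further: Gal4-VP16 expression switched on by copper sulfate through the metallothionein promoter; nearly all actives have a fitted effect of over 50% in size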
LDHA block: blocks human lactate dehydrogenase A. hit rate 0.15% among 480,000. activity change, % (values are at about 110 or 230 µM). P00338. purified LDHA, NADH/diaphorase-resazurin fluorescence; active compounds read low; in the data active means activity change below about -30%; inconclusive means mostly about -25% to -30%
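Human LDH5 (2 nM) was incubated with 0.06 mM NADH and 0.2 mM pyruvate for 5 min at room temperature in Tris pH 7.4. Remaining NADH was coupled through diaphorase/resazurin, and resorufin fluorescence was read at 0 and 20 min.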
TDP1 cell noCPT: qHTS for Inhibitors of human tyrosyl-DNA phosphodiesterase 1 (TDP1): qHTS in cells in absence of CPT | DT40 Tdp1-/- hTDP1 cells, no CPT, ATP luminescence, 48 h | Potency, µM (series often up to 46.2 µM), most hits filed as inhibitors | hit rate 15% among 420,000 | AID 686978, 2013; further: nearly all actives have a fitted effect of over 55% in size
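Compound effects on proliferation are scored in DT40 Tdp1-/-;hTDP1 cells in the absence of CPT. ATP levels (CellTiter-Glo luminescence) are recorded after a ≥48 hr, 37 °C incubation.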
Large screens that a line does not name were inactive. A selection: hits, their analogues and other compounds. The true share with any hit is near 18%. Unless noted, the call rests on the fitted dose curve; in most records, active means well fitted curve in the direction sought with a large enough effect; inconclusive means small, poorly fitted or top-dose-only effect, or another doubt; inactive means no such curve, though single readings can be large; an effect the other way counts as inactive or inconclusive.

O=C(C[C@H]1C/C=C\C[C@@H](Cc2ccc(F)cc2)C(=O)O[C@@H](c2ccccc2)CNC1=O)N[C@@H](CO)Cc1ccccc1	none (no result: RORg inh, VP16 counter)
CC(NC(=O)c1ccc(Cl)c(S(=O)(=O)N2CCCC2)c1)c1cc2ccccc2o1 (stereo unspecified)	none (no result: DT40 TDP1 CPT, IL1B secr inh, RORg inh, VP16 counter, TDP1 cell noCPT)
CC(C)OCCCNC(=O)CN1CCN(Cc2ccccc2Cl)C1=O	DT40 TDP1 CPT inconclusive, TDP1 cell noCPT 18.4µM
Cc1ccc(-c2nc(CCNC(=O)Nc3cccc(F)c3)co2)cc1	none (no result: DT40 TDP1 CPT, IL1B secr inh, RORg inh, VP16 counter, TDP1 cell noCPT)
Cc1ccc2nc(C)cc(C(=O)NC3CCC(O)CC3)c2c1 (stereo unspecified)	none (no result: DT40 TDP1 CPT, IL1B secr inh, RORg inh, VP16 counter, TDP1 cell noCPT)
CCCCn1c2c(c(=O)[nH]c1=O)C(c1ccc(Br)cc1)C1=C(COC1=O)N2 (stereo unspecified)	none (no result: DT40 TDP1 CPT, IL1B secr inh, RORg inh, VP16 counter, TDP1 cell noCPT)
O=C(CSc1nnc(-c2cccnc2)n1-c1ccccc1)Nc1ccc(Cl)cn1	none (no result: DT40 TDP1 CPT, IL1B secr inh, RORg inh, VP16 counter, TDP1 cell noCPT)
Cc1c(C(=O)Oc2cccc3cccnc23)oc2ccccc12	DT40 TDP1 CPT inconclusive, IL1B secr inh inconclusive, RORg inh 3.2µM, VP16 counter 6.3µM, TDP1 cell noCPT inconclusive
CC(C)(C)n1nnnc1C(c1cccnc1)N1CCN(C2CCCCC2)CC1 (stereo unspecified)	none
Cc1cc(Nc2ccc(Br)c(C)c2)n2nc(-c3ccco3)nc2n1	DT40 TDP1 CPT inconclusive, TDP1 cell noCPT 20.6µM (no result: IL1B secr inh, RORg inh, VP16 counter)
Nc1nnnn1/N=C/C(Br)=C/c1ccccc1	DT40 TDP1 CPT 0.46µM, IL1B secr inh -93, RORg inh 3.2µM, VP16 counter inconclusive, TDP1 cell noCPT 0.58µM
COc1ccc(NC(=S)N(Cc2ccccn2)Cc2ccccc2Cl)cc1	RORg inh 5.62µM
CCN(CC)S(=O)(=O)c1ccc(-c2nc(C#N)c(N3CCCCCC3)o2)cc1	none (no result: DT40 TDP1 CPT, IL1B secr inh, RORg inh, VP16 counter, TDP1 cell noCPT)
Cc1ccccc1NC(=O)CSC1CCCC1	none (no result: DT40 TDP1 CPT, IL1B secr inh, RORg inh, VP16 counter, TDP1 cell noCPT)
COc1cccc(NC(=O)CSc2nc3ccccc3c(=O)n2Cc2cccs2)c1	DT40 TDP1 CPT 21µM, VP16 counter inconclusive, TDP1 cell noCPT inconclusive
Cc1cccc(NC(=O)CSc2nc3ccccc3nc2N2CC(C)OC(C)C2)c1 (stereo unspecified)	DT40 TDP1 CPT inconclusive, TDP1 cell noCPT inconclusive
CCN(C(=O)CCn1cnc2c1c(=O)n(C)c(=O)n2C)c1ccccc1C	none (no result: DT40 TDP1 CPT, IL1B secr inh, RORg inh, VP16 counter, TDP1 cell noCPT)
C=CCNC(=O)CCNC(=O)N1CCN(C(=O)c2cc3ccccc3[nH]2)CC1	none (no result: DT40 TDP1 CPT, IL1B secr inh, RORg inh, VP16 counter, TDP1 cell noCPT)
CCn1c(CN(c2ccc(C)cc2)S(C)(=O)=O)nnc1SCC(=O)c1ccccc1	none (no result: DT40 TDP1 CPT, IL1B secr inh, RORg inh, VP16 counter, TDP1 cell noCPT)
O=C(/C=C/c1ccco1)Nc1ccc2oc(-c3cccc(F)c3)nc2c1	none (no result: DT40 TDP1 CPT, IL1B secr inh, RORg inh, VP16 counter, TDP1 cell noCPT)
CCN(CC)CCOCCOc1cc(C)c(Cl)c(C)c1	DT40 TDP1 CPT 23.1µM, TDP1 cell noCPT 17.8µM
O=C(Nc1nnc(COc2ccc(Cl)cc2)s1)c1ccco1	DT40 TDP1 CPT 29µM, IL1B secr inh inconclusive, TDP1 cell noCPT inconclusive
Oc1ccc(C(c2nnnn2C2CCCC2)N2CCc3ccccc3C2)cc1 (stereo unspecified)	DT40 TDP1 CPT inconclusive, TDP1 cell noCPT 20.6µM
OC(CNc1ccnc2cc(Cl)ccc12)CNC1CCCCC1 (stereo unspecified)	DT40 TDP1 CPT 18µM, IL1B secr inh -114, TDP1 cell noCPT 16µM (no result: RORg inh, VP16 counter)
CCc1c(-c2cccc(Br)c2)ncn1Cc1cccc(-c2ccccc2)c1	DT40 TDP1 CPT inconclusive, IL1B secr inh -95.1, TDP1 cell noCPT 23.1µM (no result: RORg inh, VP16 counter)
